Screening data as filed in PubChem BioAssay.
Hits are enriched below; roughly 12% of the tested compounds scored in any of these assays.
Insulin prom up – MIN6 insulin promoter up-regulation | MIN6 insulin promoter-GFP reporter, high-content imaging; active compounds read high | z-score at 5 µM | 190,000 compounds, 0.3% hits | AID 1625;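 active means z-score above 3 at 5 µM with at least 500 cells counted in the well; inconclusive means wells under 500 cells, flagged as cytotoxic or low count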
Insulin prom inh – TRM-6 insulin promoter activity inhibition; TRM-6 cells (human fetal islet line), insulin promoter-eGFP reporter, imaging; reporter expression induced with tamoxifen; inhibition, % at 2 µM; 130,000 compounds, 0.9% hits;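 active means inhibition above the mean plus 3 SD, with well images judged a real hit on visual review, cut at about 60% in these data, passing the limit was not always enough; inconclusive means inhibition over the cutoff but images rejected on review; inactive means inhibition not above the cutoff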
WT yeast gro inh – growth inhibition of WT yeast, mitochondrial fusion screen. mitochondrial fusion phenotypic screen, WT strain. inhibition, % at 10 µM. 190,000 compounds, 2.1% hits; in the data active means inhibition above about 58%; tested in S. cerevisiae
ROMK primary – human ROMK K+ channel modulation, primary screen | P48048 | Tet-inducible ROMK, thallium flux fluorescence; actives lie on both sides | B-score at 10 µM | 130,000 compounds, 2% hits;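 active means signal ratio slope over the read window, or its plate-corrected B-score, at least 3 SD from the plate mean, either direction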;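 further: B-score of the F/F0 ratio slope over 7 to 12 s after thallium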
Lmaj promast – Leishmania major promastigote growth inhibition. Leishmania major promastigotes, resazurin fluorescence viability. AID 1063. 200,000 compounds, 9% hits. inhibition, % at 10 µM; in the data active means inhibition above about 50%;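 further: promastigotes grown with compound for 44 hours at 28 °C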
KCC2 mod – modulators of human KCC2 chloride dependent transport. KCC2 cells, thallium flux FluoZin-2 fluorescence. B-score of Tl+ flux slope (higher = more flux/activation; lower = inhibition) at 10 µM. 190,000 compounds, 2.2% hits. AID 1456;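 active means thallium flux slope and its plate-corrected score both differing from the plate sample mean at a set confidence after two filtering rounds, in either direction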;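 further: slope of fluorescence scaled to starting intensity during 10 to 20 s after thallium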
Target sequence (Q9H2X9 whole entry, looked up): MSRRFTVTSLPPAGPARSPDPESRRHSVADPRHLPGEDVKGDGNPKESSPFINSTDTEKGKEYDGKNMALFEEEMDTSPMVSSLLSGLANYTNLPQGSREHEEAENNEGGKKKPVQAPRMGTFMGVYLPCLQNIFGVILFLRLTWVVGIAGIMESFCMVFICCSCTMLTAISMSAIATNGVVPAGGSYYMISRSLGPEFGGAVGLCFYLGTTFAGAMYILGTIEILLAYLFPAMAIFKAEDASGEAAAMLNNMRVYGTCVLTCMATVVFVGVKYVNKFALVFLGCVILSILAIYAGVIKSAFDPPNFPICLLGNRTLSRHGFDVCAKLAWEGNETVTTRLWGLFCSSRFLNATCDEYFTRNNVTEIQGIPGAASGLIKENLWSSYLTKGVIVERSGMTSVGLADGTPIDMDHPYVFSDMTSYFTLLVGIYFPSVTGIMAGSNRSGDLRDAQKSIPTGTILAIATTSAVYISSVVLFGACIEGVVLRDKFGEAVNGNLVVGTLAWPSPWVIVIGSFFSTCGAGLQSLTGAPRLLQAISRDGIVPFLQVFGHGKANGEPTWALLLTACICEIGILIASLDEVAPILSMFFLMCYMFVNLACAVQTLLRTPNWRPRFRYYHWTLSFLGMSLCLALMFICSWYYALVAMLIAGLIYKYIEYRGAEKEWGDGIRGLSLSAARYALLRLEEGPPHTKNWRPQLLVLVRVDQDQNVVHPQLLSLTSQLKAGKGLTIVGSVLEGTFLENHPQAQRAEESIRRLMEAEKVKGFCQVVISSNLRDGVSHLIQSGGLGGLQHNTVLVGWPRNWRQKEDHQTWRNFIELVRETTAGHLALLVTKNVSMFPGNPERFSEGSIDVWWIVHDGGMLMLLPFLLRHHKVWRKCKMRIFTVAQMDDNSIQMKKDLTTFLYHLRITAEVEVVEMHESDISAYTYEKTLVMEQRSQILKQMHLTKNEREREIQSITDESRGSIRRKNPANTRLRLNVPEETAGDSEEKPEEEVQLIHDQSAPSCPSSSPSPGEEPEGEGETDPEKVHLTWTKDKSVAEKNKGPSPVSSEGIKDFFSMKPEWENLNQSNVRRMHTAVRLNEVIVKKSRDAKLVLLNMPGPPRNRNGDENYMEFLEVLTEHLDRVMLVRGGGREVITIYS
ROMK retest – retested hit modulating human ROMK potassium channel; ROMK thallium flux, fluorescence ratio; active compounds read low; shares compounds with ROMK primary; 3,000 compounds, 54% hits; normalized thallium flux (F/F0 slope) at 10 µM;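 active means Flux at 10 µM at least 3 SD below or above vehicle control mean in one or both replicates; inconclusive means no clear call, values can overlap the other calls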
Numbers stand for hits; . = inactive; ? = inconclusive; / = no result shown.

SMILES | Insulin prom up | Insulin prom inh | WT yeast gro inh | ROMK primary | Lmaj promast | KCC2 mod | ROMK retest
CCCCCCCCCC[n+]1cccc2c3ccccc3ccc21 | ? | . | . | / | 100 | . | 0.035
O=C(N[C@@H](Cc1ccccc1)C(=O)NC1CCCCC1)c1ccco1 | . | . | . | 1.9 | . | . | .
CCCCCCCCCCOC(=O)C[N+](C)(C)C/C=C(/C)Cl | . | . | . | / | 100 | . | 0.057
CC(C)(C)n1nc(C2CC2)cc1NC(=O)Nc1ccc(Cl)cc1 | . | / | / | / | / | . | .
CCOC(=O)N1CCN(Cc2ccccc2Cl)CC1 | . | . | . | / | . | . | /
COc1ccc(N=C2S/C(=C\c3ccc(OCC(=O)O)cc3)C(=O)N2CCc2c[nH]c3ccccc23)cc1 | . | / | . | 8.5 | . | . | 0.12
COc1cc2c(cc1OC)CN(c1nc(CN3CCCCC3)nc3sc4c(c13)CCCC4)CC2 | . | . | . | -2.6 | 99 | . | 0.064
CCCCCCCCCCCCOC(=O)C[N+](C)(C)C | . | / | / | -3.8 | / | . | 0.048
Cc1cc(C)nc(NC(=O)CSc2nccc(C)n2)n1 | . | / | . | 2.8 | . | . | .
CCc1ccc(NC(=O)C(C)OC(=O)c2cc(=O)[nH]c3ccc(S(=O)(=O)Nc4ccc(F)cc4)cc23)cc1 (stereo not given) | . | ? | . | . | . | . | /
COc1cccc2c1nc(C)c1cc(C)oc12 | . | / | . | / | . | . | /
CCOC(=O)c1c(-c2ccc(-c3ccccc3)cc2)csc1NC(=O)C1C2CCC(O2)C1C(=O)O (stereo not given) | / | . | . | / | . | / | 0.11
COc1ccc(C(Nc2ccccn2)c2oc(CO)cc(=O)c2O)cc1 (stereo not given) | . | . | . | . | . | . | /
Cc1noc(C)c1COC(=O)c1ccc2c(c1)S(=O)(=O)c1ccccc1C2=O | . | / | . | / | . | . | .
CCCc1n[nH]c(=S)n1Cc1ccco1 | . | / | / | / | / | . | /
CCOC(=O)/C=c1\s/c(=C\c2ccc3cc(OC)ccc3c2)c(=O)n1CC(=O)NCc1ccc2c(c1)OCO2 | . | . | . | -6 | . | . | 0.046
CC(=O)N/N=C/c1cc(C(C)(C)C)cc(/C=N/NC(C)=O)c1O | / | / | . | -3.04 | . | . | 0.0554
CN(C(=O)C1CCOC1)c1nnc(C2CCOC2)s1 (stereo not given) | . | / | . | . | . | . | /
CCOc1ccc(S(=O)(=O)Nc2nc3ccccc3nc2-n2ccc(=NC(=O)c3ccccc3C)cc2)cc1 | . | / | / | / | / | . | /
CNC(=O)c1[nH]cnc1C(=O)Nc1ccc(OC)cc1 | . | / | / | 3.4 | / | . | .
CCCCN1C(=O)c2ccc(C(=O)Nc3ccccc3N3CCOCC3)cc2C1=O | . | . | . | . | . | . | /
Cc1cc([N+](=O)[O-])nn1Cc1ccccc1F | / | . | . | / | . | . | /
CCOCCCNC(=O)/C(C#N)=C/c1cc(OC)c(O)c([N+](=O)[O-])c1 | . | / | . | 3 | . | . | .
COc1ccc(Cl)cc1NS(=O)(=O)c1ccc(OC)c(OC)c1 | . | . | . | -3.1 | . | . | .
COc1ccc(C(=O)NN(C)c2nc(C(F)(F)F)nc3ccccc23)cc1 | . | / | . | 3.5 | . | . | .
SMILES | Insulin prom up | Insulin prom inh | WT yeast gro inh | ROMK primary | Lmaj promast | KCC2 mod | ROMK retest
COc1ccccc1N1CCN(CCCCCCOc2ccc(F)cc2)CC1 | . | . | . | -4.5 | . | . | 0.038
CCC(C)NC(=S)NNC(=O)c1ccc(C(C)(C)C)cc1 (stereo not given) | . | / | . | / | . | . | ?
O=C1CC(c2ccco2)Cc2nc(N3CCc4ccccc4C3)ncc21 (stereo not given) | . | . | . | / | . | / | /
CCCCn1c(=N)n(CCOc2ccc(C)cc2)c2ccccc21 | . | . | . | -3.5 | 97 | . | 0.051
COc1ccc(NC(=O)c2cc3c(=O)n(C)c4ccccc4c3s2)cc1OC | . | . | . | . | . | . | /
Fc1ccc(NC(=S)Nc2ccc3nccnc3c2)cc1 | / | . | . | . | . | . | /
CCOCCCNC(=O)Cc1ccc(OC)c(OC)c1 | . | . | . | / | . | . | .
Cc1ccc(NC(=S)N(Cc2cccc(Br)c2)CC2CCC(C(=O)O)CC2)cc1 (stereo not given) | . | / | . | . | . | . | /
CCOCCCNC(=O)/C(C#N)=C/c1ccc(Cl)c([N+](=O)[O-])c1 | . | / | . | -4.2 | 100 | . | 0.033
Fc1ccc(Nc2nnc(C(F)(F)F)s2)cc1Cl | . | / | / | / | / | / | 0.062
CCOC(=O)C1CCN(C(=O)COc2cc(C)c(Br)cc2C)CC1 | . | . | . | -4.9 | . | . | 0.058
CCOC(=O)c1c(NC(=S)Nc2ccccc2)sc2c1CCN(CCc1ccccc1)C2 | . | . | . | / | 79 | . | 0.061
OCc1ncc(-c2ccccc2)s1 | . | / | / | . | / | . | /
COc1ccccc1N/C(N)=N/c1nc(CSc2nc3ccccc3s2)cc(=O)[nH]1 | . | . | . | . | . | . | /
Cc1ccc(C)c(NC(=S)NNC(=O)c2ccc(Br)o2)c1 | / | . | . | / | . | / | /
Cc1nc(C)n(CC(=O)N2CCCC(C(=O)c3ccc(Cl)cc3C)C2)n1 (stereo not given) | . | / | . | . | . | . | /
Cc1nc2ccccc2c(=O)n1/N=C/c1ccccn1 | . | / | . | / | . | . | /
Oc1ccc(/C=N/NC(=S)N/N=C/c2ccc(O)cc2)cc1 | / | . | . | 3.3 | . | . | .
O=C(Cn1nnc2c(sc3nc4c(c(-c5ccccc5)c32)CCC4)c1=O)c1ccccc1 | . | . | . | . | . | . | /
CC(=O)Nc1ccc(/C=C(\C#N)C(=O)NC2CCCCC2C)cc1 (stereo not given) | . | / | . | . | . | . | /
Cc1ccc(NS(=O)(=O)c2cc([N+](=O)[O-])ccc2NNC(=S)Nc2cc(C)ccc2C)c(C)c1 | . | . | . | / | . | . | 0.064
O=C(Cc1ccccc1)Nc1ccc(N2CCOCC2)cc1 | . | / | . | -2 | . | . | .
Cc1ccc(Nc2nc(OC(C(F)(F)F)C(F)(F)F)nc(N3CCOCC3)n2)cc1 | . | . | . | . | . | / | /
O=C(Nc1ccc(N2CCOCC2)cc1)C1(c2ccc(Cl)cc2)CCC1 | . | / | . | . | . | . | /
CC1=NN(c2ccccc2)C(=O)/C1=C\C=C1\N(C)c2ccccc2C1(C)C | . | / | . | / | . | . | 0.063
SMILES | Insulin prom up | Insulin prom inh | WT yeast gro inh | ROMK primary | Lmaj promast | KCC2 mod | ROMK retest
COc1cccc(-c2nc(CS(=O)CC(=O)O)c(C)o2)c1 (stereo not given) | . | / | . | / | . | . | /
Fc1cccc(Cl)c1-c1nnc2ccc(C(F)(F)F)cn12 | . | / | . | . | . | . | /
COc1cc(S(=O)(=O)Nc2ccccc2C)ccc1Cl | . | . | . | / | . | / | .
CCOc1ccccc1NC(=O)C(=O)NCCC1=CCCCC1 | . | / | . | . | . | . | /
COc1ccccc1C(C[N+](=O)[O-])c1c(N)n(C)c(=O)n(C)c1=O (stereo not given) | . | / | / | . | / | . | /
Cc1nc2ccc(NC(=O)c3ccc(Br)o3)cc2s1 | . | . | . | . | . | . | /
CC(=O)c1c(CC(=O)O)[nH]n(-c2nc3ccccc3s2)c1=O | / | / | / | . | . | . | /
O=C(NC(=S)NCC1CCCO1)c1cccs1 (stereo not given) | . | . | . | . | . | . | /
Cc1ccc(C)c(Nc2nc3nonc3nc2N2CCOCC2)c1 | . | . | . | -3.5 | . | . | ?
